# The supplement of paper PMC9794691
# What was measured:
# Experiment in all cases: area under confluence curve of osimertinib + compound combination regimen (DTP regrowth); compare to osimertinib-only DTP control AUC of the same experiment (AUC (confluence x time, arbitrary))
# [1] = test system: H1975
# Procedure, shortened: (§1)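 EGFR-mutant NSCLC lines went into 48-well plates at 20,000–30,000 cells/well in RPMI 1640 with 10% FBS and were kept at 37 °C, 5% CO2. Cells got either the EGFR inhibitor plus a fixed-dose test compound from the start through the persister stage (10–21 days) and then drug-free medium, or the inhibitor alone followed by the test compound. Medium was changed every 3–4 days until wells given only the inhibitor regrew to confluence. The endpoint was the area under the IncuCyte confluence–time curve, calculated in Prism and reported as the median of triplicates where available.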
# [2] = test system: HCC2279
# Procedure, shortened: as §1
# [3] = test system: HCC2935
# Procedure, shortened: as §1
# [4] = test system: HCC4006
# Procedure, shortened: as §1
# [5] = test system: HCC827
# Procedure, shortened: as §1
# [6] = test system: II-18
# Procedure, shortened: as §1
# [7] = test system: PC9
# Procedure, shortened: as §1
structure (smiles),measurement,setting,value
C[C@@]1(C(=O)Nc2ccc(F)nc2)CCCN1c1nc(Nc2cc(C3CC3)n[nH]2)c2cccn2n1 + C=CC(=O)Nc1cc(Nc2nccc(-c3cn(C)c4ccccc34)n2)c(OC)cc1N(C)CCN(C)C [osimertinib],area under confluence curve,"[1]; test compound dose 100 nM, dosing schedule: sequential, osimertinib-only DTP control AUC in same experiment: 22617, DMSO control AUC in same experiment: 16540",13500
same,area under confluence curve,"[1]; test compound dose 100 nM, dosing schedule: upfront, osimertinib-only DTP control AUC in same experiment: 28291, DMSO control AUC in same experiment: 16540",12500
same,area under confluence curve,"[2]; test compound dose 100 nM, dosing schedule: sequential, osimertinib-only DTP control AUC in same experiment: 26096, DMSO control AUC in same experiment: 14404",24200
same,area under confluence curve,"[2]; test compound dose 100 nM, dosing schedule: upfront, osimertinib-only DTP control AUC in same experiment: 33120, DMSO control AUC in same experiment: 14404",34700
same,area under confluence curve,"[3]; test compound dose 100 nM, dosing schedule: sequential, osimertinib-only DTP control AUC in same experiment: 22314, DMSO control AUC in same experiment: 19215",22300
same,area under confluence curve,"[3]; test compound dose 100 nM, dosing schedule: upfront, osimertinib-only DTP control AUC in same experiment: 29846, DMSO control AUC in same experiment: 19215",22200
same,area under confluence curve,"[4]; test compound dose 100 nM, dosing schedule: sequential, osimertinib-only DTP control AUC in same experiment: 12791, DMSO control AUC in same experiment: 18415",11000
same,area under confluence curve,"[4]; test compound dose 100 nM, dosing schedule: upfront, osimertinib-only DTP control AUC in same experiment: 17269, DMSO control AUC in same experiment: 18415",9040
same,area under confluence curve,"[5]; test compound dose 100 nM, dosing schedule: sequential, osimertinib-only DTP control AUC in same experiment: 15330, DMSO control AUC in same experiment: 21320",12600
same,area under confluence curve,"[5]; test compound dose 100 nM, dosing schedule: upfront, osimertinib-only DTP control AUC in same experiment: 20798, DMSO control AUC in same experiment: 21320",23300
same,area under confluence curve,"[6]; test compound dose 100 nM, dosing schedule: sequential, osimertinib-only DTP control AUC in same experiment: 8624, DMSO control AUC in same experiment: 11834",533
same,area under confluence curve,"[6]; test compound dose 100 nM, dosing schedule: upfront, osimertinib-only DTP control AUC in same experiment: 10856, DMSO control AUC in same experiment: 11834",1400
C/C=C/Cn1cc(-c2cc(OC)c(C(=O)N3CCOCC3)cc2OC)c2cc(C)[nH]c2c1=O + C=CC(=O)Nc1cc(Nc2nccc(-c3cn(C)c4ccccc34)n2)c(OC)cc1N(C)CCN(C)C [osimertinib],area under confluence curve,"[7]; test compound dose 100 nM, dosing schedule: sequential, osimertinib-only DTP control AUC in same experiment: 12891, DMSO control AUC in same experiment: 44384",7150
same,area under confluence curve,"[7]; test compound dose 100 nM, dosing schedule: upfront, osimertinib-only DTP control AUC in same experiment: 16570, DMSO control AUC in same experiment: 44384",7750
NC1(C(=O)N[C@@H](CCO)c2ccc(Cl)cc2)CCN(c2nc[nH]c3nccc2-3)CC1 [Capivasertib] + C=CC(=O)Nc1cc(Nc2nccc(-c3cn(C)c4ccccc34)n2)c(OC)cc1N(C)CCN(C)C [osimertinib],area under confluence curve,"[1]; test compound dose 300 nM, dosing schedule: sequential, osimertinib-only DTP control AUC in same experiment: 9919, DMSO control AUC in same experiment: 26010",1840
same,area under confluence curve,"[1]; test compound dose 300 nM, dosing schedule: upfront, osimertinib-only DTP control AUC in same experiment: 15327, DMSO control AUC in same experiment: 26010",3990
same,area under confluence curve,"[2]; test compound dose 300 nM, dosing schedule: sequential, osimertinib-only DTP control AUC in same experiment: 20224, DMSO control AUC in same experiment: 29252",13700
same,area under confluence curve,"[2]; test compound dose 300 nM, dosing schedule: upfront, osimertinib-only DTP control AUC in same experiment: 43517, DMSO control AUC in same experiment: 29252",38900
same,area under confluence curve,"[3]; test compound dose 300 nM, dosing schedule: sequential, osimertinib-only DTP control AUC in same experiment: 9121, DMSO control AUC in same experiment: 11459",5940
same,area under confluence curve,"[3]; test compound dose 300 nM, dosing schedule: upfront, osimertinib-only DTP control AUC in same experiment: 12748, DMSO control AUC in same experiment: 11459",10300
same,area under confluence curve,"[4]; test compound dose 300 nM, dosing schedule: sequential, osimertinib-only DTP control AUC in same experiment: 22375, DMSO control AUC in same experiment: 16794",17000
same,area under confluence curve,"[4]; test compound dose 300 nM, dosing schedule: upfront, osimertinib-only DTP control AUC in same experiment: 24440, DMSO control AUC in same experiment: 16794",12500
same,area under confluence curve,"[5]; test compound dose 300 nM, dosing schedule: sequential, osimertinib-only DTP control AUC in same experiment: 8266, DMSO control AUC in same experiment: 27404",5490
same,area under confluence curve,"[5]; test compound dose 300 nM, dosing schedule: upfront, osimertinib-only DTP control AUC in same experiment: 13929, DMSO control AUC in same experiment: 27404",9340
same,area under confluence curve,"[6]; test compound dose 300 nM, dosing schedule: sequential, osimertinib-only DTP control AUC in same experiment: 3520, DMSO control AUC in same experiment: 13556",3590
same,area under confluence curve,"[6]; test compound dose 300 nM, dosing schedule: upfront, osimertinib-only DTP control AUC in same experiment: 6532, DMSO control AUC in same experiment: 13556",2040
same,area under confluence curve,"[7]; test compound dose 300 nM, dosing schedule: sequential, osimertinib-only DTP control AUC in same experiment: 3562, DMSO control AUC in same experiment: 31840",1390
same,area under confluence curve,"[7]; test compound dose 300 nM, dosing schedule: sequential, osimertinib-only DTP control AUC in same experiment: 10725, DMSO control AUC in same experiment: 30578",2030
same,area under confluence curve,"[7]; test compound dose 300 nM, dosing schedule: sequential, osimertinib-only DTP control AUC in same experiment: 12535, DMSO control AUC in same experiment: 43316",2150
same,area under confluence curve,"[7]; test compound dose 300 nM, dosing schedule: upfront, osimertinib-only DTP control AUC in same experiment: 10245, DMSO control AUC in same experiment: 30578",9240
same,area under confluence curve,"[7]; test compound dose 300 nM, dosing schedule: upfront, osimertinib-only DTP control AUC in same experiment: 15354, DMSO control AUC in same experiment: 43316",14600
same,area under confluence curve,"[7]; test compound dose 300 nM, dosing schedule: upfront, osimertinib-only DTP control AUC in same experiment: 19015, DMSO control AUC in same experiment: 31840",13200
CN(C)CCCOc1ccc(-c2ccc3ncc4c(c3c2)n(C2CCOCC2)c(=O)n4C)cn1 + C=CC(=O)Nc1cc(Nc2nccc(-c3cn(C)c4ccccc34)n2)c(OC)cc1N(C)CCN(C)C [osimertinib],area under confluence curve,"[1]; test compound dose 300 nM, dosing schedule: sequential, osimertinib-only DTP control AUC in same experiment: 19301, DMSO control AUC in same experiment: 26223",3330
same,area under confluence curve,"[1]; test compound dose 300 nM, dosing schedule: upfront, osimertinib-only DTP control AUC in same experiment: 23997, DMSO control AUC in same experiment: 26223",18100
same,area under confluence curve,"[2]; test compound dose 300 nM, dosing schedule: sequential, osimertinib-only DTP control AUC in same experiment: 26096, DMSO control AUC in same experiment: 14404",24700
same,area under confluence curve,"[2]; test compound dose 300 nM, dosing schedule: upfront, osimertinib-only DTP control AUC in same experiment: 33120, DMSO control AUC in same experiment: 14404",33900
same,area under confluence curve,"[3]; test compound dose 300 nM, dosing schedule: sequential, osimertinib-only DTP control AUC in same experiment: 22314, DMSO control AUC in same experiment: 19215",22300
same,area under confluence curve,"[3]; test compound dose 300 nM, dosing schedule: upfront, osimertinib-only DTP control AUC in same experiment: 29846, DMSO control AUC in same experiment: 19215",30600
same,area under confluence curve,"[4]; test compound dose 300 nM, dosing schedule: sequential, osimertinib-only DTP control AUC in same experiment: 12791, DMSO control AUC in same experiment: 18415",12000
same,area under confluence curve,"[4]; test compound dose 300 nM, dosing schedule: upfront, osimertinib-only DTP control AUC in same experiment: 17269, DMSO control AUC in same experiment: 18415",16000
same,area under confluence curve,"[5]; test compound dose 300 nM, dosing schedule: sequential, osimertinib-only DTP control AUC in same experiment: 15330, DMSO control AUC in same experiment: 21320",12300
same,area under confluence curve,"[5]; test compound dose 300 nM, dosing schedule: upfront, osimertinib-only DTP control AUC in same experiment: 20798, DMSO control AUC in same experiment: 21320",17400
same,area under confluence curve,"[6]; test compound dose 300 nM, dosing schedule: sequential, osimertinib-only DTP control AUC in same experiment: 8624, DMSO control AUC in same experiment: 11834",9720
same,area under confluence curve,"[6]; test compound dose 300 nM, dosing schedule: upfront, osimertinib-only DTP control AUC in same experiment: 10856, DMSO control AUC in same experiment: 11834",10600
same,area under confluence curve,"[7]; test compound dose 300 nM, dosing schedule: sequential, osimertinib-only DTP control AUC in same experiment: 7760, DMSO control AUC in same experiment: 29563",4600
same,area under confluence curve,"[7]; test compound dose 300 nM, dosing schedule: sequential, osimertinib-only DTP control AUC in same experiment: 15001, DMSO control AUC in same experiment: 22064",14800
same,area under confluence curve,"[7]; test compound dose 300 nM, dosing schedule: sequential, osimertinib-only DTP control AUC in same experiment: 15044, DMSO control AUC in same experiment: 30604",3980
same,area under confluence curve,"[7]; test compound dose 300 nM, dosing schedule: upfront, osimertinib-only DTP control AUC in same experiment: 11798, DMSO control AUC in same experiment: 29563",5590
same,area under confluence curve,"[7]; test compound dose 300 nM, dosing schedule: upfront, osimertinib-only DTP control AUC in same experiment: 20672, DMSO control AUC in same experiment: 30604",5990
same,area under confluence curve,"[7]; test compound dose 300 nM, dosing schedule: upfront, osimertinib-only DTP control AUC in same experiment: 24924, DMSO control AUC in same experiment: 22064",22400
